# Test results reported in the supplement of paper PMC6555819.
# Tested on: LXRb homodimer (NR concentration 270 nM)
# Assay: PBM binding z-score (relative to random genomic background probes); higher = stronger binding; sequences stand for … in GC…GCGATTGACAGCGTAGAATGAAGG
# Procedure, shortened: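 The probes on custom Agilent 4×180K protein-binding microarrays were double-stranded, with 34-nt variable regions bearing direct-repeat seeds, single-nucleotide variants, half-site ablations and random human genomic background sequences. Incubation lasted 1 h with ligand-free nuclear receptor dimers in PBS pH 7.4, 2% milk, 0.02% Triton X-100, 1 mM DTT, 0.2 mg/mL BSA and 0.4 mg/ml salmon testes DNA. Antibodies against each partner (one per run) detected bound dimers, and fluorescence scans were regression-normalized. Binding z-scores take the random background probes as reference.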
row,Sequence,PBM binding z-score
1,CCTACTGGGCAAAAGGTCATTGATTCCAATGCTC,0.466
2,CAGCCTAGATCAGGGCCAGTATAGGAGGAACGTT,-1.15
3,ACTAGTTGGTCAGCTGAGGTCACACAGAATTCGG,0.768
4,GCAGACAGGTTAAACGCAGGTAACTCAGGGTGGC,-0.662
5,TCATATGGGTAATACAGGTGAAAGTCGGCATCTA,-0.138
6,GCAGACAGGTAAAACGCAGGTAACTCAGGGTGGC,-0.917
7,CGTCAAAGTTCAATGTAACGTAACAGAAAGCAGC,1.74
8,GGTACGAGGGCAAGTTGATAGCAGAGTTTGATGG,-0.129
9,TAGCCCAGGTCATTCAGGGGCCAGTATAGAAAGC,0.952
10,AGAATGCGGTTATTAAGATCAGGGAATTGCGGTC,-0.728
11,GCTTACGAGTCAAAGGTTATAGCATGAATAGAAT,-0.261
12,GCAGACAGGTGAGACGCAGGTAACTCAGGGTGGC,-1.18
13,CCTACTGGGCTAAAAAGGTCATTGATGCCGATAA,0.0245
14,CAGCCTAGGTCAGGGCCAGTCTAGGAGGAACGTT,-1.33
15,CCGACTGAGGCAAAGGTTACCATACTCAGTACGA,-0.611
16,GATACAGGGTCAAAGCCAGAGTACGCGTATTGAT,0.158
17,ATACCAAGGTGATCGTGAGGTCGGTGATACTAAC,-0.161
18,CCGCCTGGGGCAAGGTTACCATAACGCACAGCCA,-1.07
19,CCAGACAGGTGAGAAGGTAACTGAGCCTCGATTA,-0.691
20,CGAACTAGGACATTGACAGGACAGTGAATAGTAA,-0.79
21,CAGACTAGGTCACAGAGGTCAAAGTCCGTGCGTA,1.62
22,GCGACTGGGGCATCAGTAGGTTACCATAACTTAA,-0.678
